Common to all, as to test: NCI-60 one-dose screen, 48 h (100 = growth as untreated, 0 = no growth, -100 = all killed)
Common to all, as to settings: 10 µM unless noted

The subject of assay [1] is NCI-H23 lung.
Assay [2] relates to NCI-H226 lung.
Assay [3] deals with NCI-H322M lung.
Assay [4] concerns HOP-62 NSCLC.
In assay [5] the test system is NCI-H460 lung.
In assay [6] the test system is HOP-92 NSCLC.
Assay [7] relates to NCI-H522 lung.
Assay [8] concerns 786-0 renal.
Assay [9] deals with COLO 205 colon.
Assay [10] has as its system DU-145 prostate.
Assay [11] relates to K-562 leukemia.
Assay [12] concerns MALME-3M melanoma.
The subject of assay [13] is MDA-MB-231 breast.
Assay [14] has as its system RXF 393 renal.
Assay [15] has as its system SF-268 CNS.
Assay [16] deals with SF-295 CNS.
For assay [17], the system named is SF-539 CNS.
In assay [18] the test system is UACC-257 melanoma.
Assay [19] deals with M14 melanoma.
The test system of assay [20] is A549/ATCC NSCLC.

The panel holds about 83,000 compounds, 20% with a hit somewhere; the sample as a whole holds those more often.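 Single-dose data. Exposure time 48 hours. Values below 10 considered active.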 Unmarked numbers belong to inactive results. Calls of active or inactive are those of the source.

As for `O=C(NCCN1CCOCC1)c1cncnc1Nc1ccc2c(ccn2Cc2ccccn2)c1`, the growth in assay [1] is 102%; in [2] it was 95.2%; in assay [3], 105%; in [4] it was 102%; in [5] it was 103%; in assay [6], 93.8%. For the same compound, the growth in assay [7] is 83.7%; in [8], 98.5%; in assay [9], 95.6%; in [10], 110%; in [11] it was 116%; in assay [12], 102%. In addition, the growth in [13] was 106%; in assay [14], 134%; in assay [15], 97.3%; in assay [16], 102%; in assay [17] it was 100%; in assay [18], 102%. For the same compound, in assay [19], the growth is 108%.
For `CN(C)c1ccc(/C=C/C2=[N+](C)c3ccccc3C2(C)C)cc1`, the growth in assay [1] is 5.41% (active); in assay [2], 29.4%; in assay [3], 28.7%; in assay [4], 28.7%; in assay [5], 20%; in assay [6], -19.9% (active). For the same compound, the growth was 18.5% in assay [7]; 25% in [8]; -76.2% (active) in assay [9]; 25.3% in assay [10]; 14.2% in assay [11]; -6.64% (active) in assay [12]. Moreover, the growth in assay [13] was 3.11% (active); in [14] it was 39.9%; in [15], 20.9%; in assay [16] it was 0.915% (active); in assay [17], 16.9%; in [18], 12.6%. In [19], the growth was 18.4%.
With `N#CC1=C(N)Oc2c(ccc3cccnc23)C1c1ccccc1` (centres undefined), the growth in assay [1] is 17.7%; in [2], 54%; in assay [3], 39.2%; in assay [4], 43.2%; in assay [5], 16%; in [6] it was 32.3%. In addition, the growth is 20.3% in assay [7]; 35.3% in assay [8]; 9.2% (active) in assay [9]; 17.6% in assay [10]; 17.2% in assay [11]; 47.9% in [12]. For the same compound, the growth in [13] was 48.6%; in assay [14], 4.49% (active); in [15] it was 45.2%; in [16], 18.1%; in assay [17] it was -39.6% (active); in [18], 74.4%. Also, the growth in [19] is 20%.
With `CC(=O)OCC(=O)O[C@@H]1C[C@]2(C(C)C)O[C@@]1(C)[C@@H]1CC[C@@H](C)[C@H]1[C@@H]2OC(=O)/C=C/c1ccccc1`, the growth in [1] was 89.7%; in [2], 68.4%; in assay [3], 84.8%; in [4] it was 86.7%; in [5] it was 90.2%; in assay [6], 67.4%. Also, the growth in assay [7] is 78.1%; in assay [20] it was 71.7%; in [8] it was 66.3%; in [9] it was 97.5%; in [10], 101%; in assay [11], 67.5%. For the same compound, the growth in [12] is 101%; in [13], 82.9%; in assay [14], -2.3% (active); in assay [15], 51.5%; in assay [16] it was 88.8%; in assay [17], 92.4%. Besides, the growth is 92.5% in assay [18] and 97.2% in [19].
On to `COC(=O)c1nc(-c2ccccc2)oc1S(=O)(=O)N1CCN(c2ccc(OC)cc2)CC1`, for which the growth in [1] is 89.1%; in [2], 91.5%; in assay [3] it was 91.1%; in [4] it was 94.5%; in assay [5], 98.5%; in assay [6], 60%. In addition, the growth was 48.3% in [7]; 60.9% in assay [8]; 61.7% in assay [9]; 86.5% in assay [10]; 20.4% in assay [11]; 77.4% in [12]. In addition, the growth in assay [13] was 75.7%; in assay [14], 84.9%; in [15], 93.8%; in assay [16] it was 103%; in assay [17], 94.1%; in assay [18], 83.4%. For the same compound, in [19], the growth is 54.2%.
On to `CC(=O)[C@H]1CC[C@]2(C)[C@@H]1CC[C@@H]1[C@@]3(C)C/C(=C/c4cccnc4)C(=O)C(C)(C)[C@@H]3CC[C@]12C`, for which the growth in assay [1] is 78.2%; in assay [2], 81.1%; in [3] it was 91.6%; in [4] it was 115%; in assay [5], 67.3%; in assay [6], 48.8%. Also, the growth in assay [7] is 68%; in [8] it was 121%; in assay [9], 64.2%; in assay [10], 85.3%; in assay [11], 30.3%; in assay [12], 82.6%. The growth was 83.9% in assay [13]; 97.7% in assay [14]; 79.7% in [15]; 89.8% in assay [16]; 97.6% in [17]; 63.4% in [18]. In addition, in assay [19], the growth is 71.8%.
On to `COc1cc2c(c(OC)c1OC)CCC(c1cccc(NC(=O)c3cccc(Cl)c3)c1)O2` (centres undefined), for which the growth in [1] was 92.7%; in assay [2], 79.8%; in assay [3], 90.3%; in assay [4] it was 92.8%; in assay [5], 96.9%; in [6] it was 83.1%. Further, the growth was 62.1% in assay [7]; 96.7% in assay [8]; 94.2% in assay [9]; 102% in assay [10]; 72% in [11]; 86.6% in [12]. Further, the growth in [13] is 88%; in assay [14], 96%; in assay [15] it was 90.6%; in [16] it was 74.4%; in assay [17] it was 103%; in assay [18] it was 94.2%. In addition, in assay [19], the growth is 86.6%.
